Among all 360,000 compounds or so, about 25,000 (6.9%) were called active. Where a call stands in place of a potency, no number is given. Another 9% or so got no clear call; they are omitted. Calls follow the shape of the dose curve; as a rule, active = well fitted inhibition curve with a large enough effect; inconclusive = small, poorly fitted or top-dose-only effect; inactive = flat fitted curve, though single readings scatter. Only a selection was taken, and actives are over-represented in it overall.
Potency is read from the fitted curve at half-maximal effect.

In the assay the target is Luciferin 4-monooxygenase (Photinus pyralis) (UniProt P08659). As to the kind of experiment: qHTS profiling assay for firefly luciferase inhibitor/activator using purifed enzyme and Km concentrations of substrates (counterscreen for miR-21 project). Also: nearly all actives have a fitted effect of over 55% in size. The settings on record: purified FLuc, luminescence inhibition; series mostly up to 57.5 µM. An outline of the steps: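 Purified P. pyralis luciferase, 10 nM final, with Km-level 10 uM D-luciferin and 10 uM ATP in 50 mM Tris acetate pH 7.5, 10 mM Mg acetate, 0.01% Tween-20, 0.05% BSA; 6-point qHTS titration about 60 µM downward; luminescence read.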
Sequence of Luciferin 4-monooxygenase (Photinus pyralis) (P08659 whole entry, looked up): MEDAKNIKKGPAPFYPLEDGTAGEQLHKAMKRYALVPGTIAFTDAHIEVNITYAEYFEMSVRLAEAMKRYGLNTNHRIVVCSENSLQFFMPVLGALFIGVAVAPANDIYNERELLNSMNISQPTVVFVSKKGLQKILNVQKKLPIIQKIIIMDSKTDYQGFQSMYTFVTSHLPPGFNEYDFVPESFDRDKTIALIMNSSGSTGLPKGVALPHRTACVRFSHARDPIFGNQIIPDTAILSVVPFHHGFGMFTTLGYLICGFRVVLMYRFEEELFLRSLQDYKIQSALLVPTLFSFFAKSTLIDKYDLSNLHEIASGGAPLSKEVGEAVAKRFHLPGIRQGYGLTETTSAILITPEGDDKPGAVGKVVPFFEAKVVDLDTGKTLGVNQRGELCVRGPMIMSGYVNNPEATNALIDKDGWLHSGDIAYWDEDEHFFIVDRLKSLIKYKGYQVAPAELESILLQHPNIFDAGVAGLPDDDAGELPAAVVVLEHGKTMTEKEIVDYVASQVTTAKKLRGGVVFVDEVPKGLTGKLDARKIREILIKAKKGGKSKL
Background: qHTS replaces the single test concentration by a dilution series.
Regarding `COc1cc(NC(=O)Cn2c(=O)n(Cc3ccco3)c(=O)c3oc4ccccc4c32)cc(OC)c1`, the Potency entry is “inactive”.
For `O=C(NCc1ccccc1CN1CCCC1)C1CCN(S(=O)(=O)c2ccc(Cl)cc2)CC1`, the Potency entry is “inactive”.
The same measure for `CC1=NOC(=O)/C1=C\c1ccccc1`: “inactive”; for `COC(=O)c1c(NC(=O)c2ccc(Cl)c(Cl)c2)sc2c1CCCC2`: “inactive”; for `Cc1nc(CN(C)C(=O)CC2C(=O)NCCN2Cc2ccc(F)cc2)cs1` (configuration not stated): “inactive”.
As to `OC(c1ccccc1)C(CN1CCOCC1)c1ccccc1` (configuration not stated), the Potency entry was “inactive”.
To `Cc1ccccc1NC(=O)CSc1nc2ccc(Nc3nc(N4CCOCC4)nc(N4CCOCC4)n3)cc2s1` belongs “inactive”; to `Cc1csc2nc(COC(=O)c3ccccc3NC(=O)c3ccccc3Cl)cc(=O)n12`, “inactive”.
`Cc1nc2c(c(C)nn2-c2ccccc2)c(C)c1CCC(=O)NCCc1ccc(Cl)cc1`: the Potency result was “inactive”.
The same measure for `Oc1cccc(/C=N/Nc2ccc(Cl)nn2)c1O`: 8.49 µM (active); for `COc1cccc(C(=O)N2CCC(n3nccc3NC(=O)C3CCOC3)CC2)c1` (configuration not stated): “inactive”; for `CCC(=O)Nc1ccc2c(c1)nc(CCN1CCN(c3ccccn3)CC1)n2C`: “inactive”.
With `Cc1ccc(C(=O)Nc2ccc(OCc3cc(=O)n4c5c(sc4n3)CCCC5)cc2)cc1`, the Potency entry is “inactive”.
On to `COc1ccc(CC(=O)N/N=C/c2cc([N+](=O)[O-])cc(Br)c2O)cc1`, for which the Potency entry is “inactive”.
To `CCS(=O)(=O)C1=NSC2=NC(=O)/C(=C\c3cc(C)n(-c4cccc(OC)c4)c3C)C(=N)N21` belongs 6.75 µM (active); to `Cc1cc(/C=C2/C(=N)N3C(=NC2=O)SN=C3S(C)(=O)=O)c(C)n1-c1ccccc1`, 0.536 µM (active).
`COc1ccc(-c2[nH]c3c(c2-c2c(-n4cccc4)n(C)c(=O)n(C)c2=O)c(=O)n(C)c(=O)n3C)cc1`: the Potency entry was “inactive”.
For `CCOc1cc(C(=O)O)ccc1OCCOc1ccccc1`, the Potency entry is “inactive”.
The same measure for `COc1ccc(CCNC(=O)c2ccccc2-c2ccccc2C(=O)O)cc1OC`: “inactive”.
To `O=C(Nc1sc2c(c1C(=O)O)CCC2)c1ccccc1F` belongs 26.9 µM (active).
On to `COCc1nnc(NC(=O)CS(=O)(=O)Cc2ccccc2)s1`, for which the Potency result is “inactive”.
The same measure for `CC1CCC(C(C)C)C(=O)/C1=C\c1ccc(NC(=O)CCC(=O)O)cc1` (configuration not stated): 16.9 µM (active); for `Cc1ccc(C(=O)Nc2ccc(OCc3cc(=O)n4c(C)csc4n3)cc2)cc1`: “inactive”.
The same measure for `COc1ccc(-c2nn(CC(=O)Nc3ccccc3F)c3c2cnc2ccc(F)cc23)cc1`: “inactive”; for `COc1cccc(CNC(=O)C2CCC(CNS(=O)(=O)c3cccs3)CC2)c1` (configuration not stated): “inactive”; for `Cc1cccc(NC(=O)Cn2cc(S(=O)(=O)Cc3ccccc3Cl)c3ccccc32)c1`: “inactive”.
The same measure for `C=CCn1c(SCc2c(C(=O)OC)sc(N)c2C(=O)OC)nnc1-c1ccc(Cl)cc1`: “inactive”; for `CCOC(=O)C1CCCN(C(=O)Cn2ncc3c(C)n(Cc4ccc(F)cc4)c(C)c3c2=O)C1` (configuration not stated): “inactive”.
`Cc1ccc(NC(=O)CCC(=O)N2CCC(c3ccccc3)=N2)cc1S(=O)(=O)N1CCCCC1`: the Potency result was “inactive”.
Consider `CC(C)Sc1ncnc2c1cnn2-c1ccccc1`, for which the Potency was 1.51 µM (active).
The same measure for `CC(C)CC(=O)NC(=S)NCc1ccccc1`: “inactive”; for `COc1cccc(OCC(O)CNC(=O)c2oc3c(C)c(C)ccc3c2C)c1` (configuration not stated): “inactive”; for `CCCCOc1ccc(NC(=O)c2cc3c(n(-c4ccc(Cl)cc4)c2=O)CCCC3=O)cc1`: “inactive”.
`COc1ccccc1OCC(=O)Nc1nnc2n1CCS2`: the Potency result was “inactive”.
As for `Cc1ccc2cc(/C=N/Nc3ccc(C(=O)O)cc3)c(Cl)nc2c1`, the Potency was 0.151 µM (active).
Regarding `CCN(CC)c1ccc(NS(=O)(=O)c2cc(-c3cc(C)no3)ccc2C)c(C)c1`, the Potency result was “inactive”.
As to `COC(=O)CSc1nnc(-c2cccnc2)o1`, the Potency entry is “inactive”.
The same measure for `COCCN(Cc1ccccc1)C(=O)Cc1ccc(S(=O)(=O)N2CCOCC2)s1`: “inactive”; for `Cn1c(S(=O)(=O)O)nc2ccccc21`: “inactive”; for `CC(=O)Nc1c(C)nn(-c2ccccc2)c1N1CCC(C(=O)Nc2cc(Cl)ccc2C)CC1`: “inactive”.
The same measure for `CC(C(=O)NC1CCCC1)N1CCN(S(=O)(=O)c2ccccc2Cl)CC1` (configuration not stated): “inactive”.
The same measure for `CCn1c(SCC(=O)NCC2CCCO2)nc2ccccc21` (configuration not stated): “inactive”; for `c1ccc(Nc2nc(-c3ccncc3)cs2)nc1`: 4.78 µM (active).
As for `O=C(NNC(=O)c1cccc(S(=O)(=O)Nc2ccc(Cl)cc2)c1)c1ccc(=O)[nH]c1`, the Potency entry is “inactive”.
To `CCOc1ccc(NC(=O)Cn2c(=O)n(CCCC(=O)NCc3ccc4c(c3)OCO4)c(=O)c3ccccc32)cc1` belongs “inactive”.
Regarding `CCN(CC(=O)Nc1ccc(OC)cc1)C(=O)c1ccc(=O)n(Cc2ccccc2)n1`, the Potency result was “inactive”.
The same measure for `COc1ccc(/C=N/Nc2ncnc3sc4c(c23)CCCC4)cc1O`: 1.69 µM (active); for `Cn1c(NC(=O)c2ccccc2)nc2ccccc21`: 6.75 µM (active).
On to `CSc1cc(C)n(-c2ccccc2C)c(=S)c1C(C)=O`, for which the Potency entry is “inactive”.
In the case of `CCC1C=C(c2ccccc2)C=CN=C1N(CC)CC` (configuration not stated), the Potency result is “inactive”.
To `COc1cc(/C=N/NC(=O)Nc2ccccc2)ccc1OCCOc1ccccc1C` belongs “inactive”.
The same measure for `COc1ccc(COC(=O)c2n[nH]c3ccccc23)cc1F`: 19 µM (active); for `CCOc1ccc(C(=O)NCC(=O)N2CCCCCCC2)cc1OCC`: “inactive”; for `C[C@@H](NC(=O)[C@@H]1Cc2ccccc2CN1)C(=O)NC1CCCC1`: “inactive”.
As for `O=C(/C=C(O)/C=C/c1ccc(O)cc1)/C=C/c1ccc(O)cc1`, the Potency result is “inactive”.
The same measure for `Cc1ccccc1CNC(=O)CCc1cn(Cc2ccccc2C)c2ccccc12`: “inactive”.
To `O=C(c1ccc2nc(N3CCOCC3)sc2c1)N1CCN(c2ccc(Cl)cc2)CC1` belongs “inactive”; to `Cc1ccc(NC(=O)CCCNC(=O)c2ccc(Cl)cc2)cc1S(=O)(=O)N1CCOCC1`, “inactive”; to `Cn1c(SCc2nc3ccccc3s2)nnc1-c1ccc2c(c1)OCO2`, “inactive”.
For the molecule `COC(=O)[C@@H]1CCCN1C(=O)c1cc(COc2cccc3cccnc23)on1`, the Potency entry was “inactive”.
To `COc1cccc(C(=O)c2sc3nc(-c4ccccc4)cc(C(F)(F)F)c3c2N)c1` belongs “inactive”.
Turning to `CCCCNC(=O)CSc1nc2cc3c(cc2c(=O)n1CCCCCC(=O)NCc1ccc2c(c1)OCO2)OCO3`, the Potency entry is “inactive”.
Turning to `COc1ccc(C(=O)N2CCC(c3nc4ccccc4o3)CC2)cc1`, the Potency result was “inactive”.
The same measure for `Cc1ccccc1OCC(=O)Nc1nnc(S(=O)(=O)N2CCCC2)s1`: “inactive”.
Take `COC(=O)C1=CO[C@@H](O[C@@H]2O[C@H](CO)[C@@H](O)[C@H](O)[C@H]2O)C2C1C[C@H](O)[C@@H]2C` (some centres not stated): the Potency result is “inactive”.
As for `COc1ccc(C(=O)COC(=O)COc2ccc(C)c(C)c2)cc1`, the Potency entry was “inactive”.
The same measure for `Cc1csc2nc(COC(=O)c3ccc(NC(=O)COc4ccccc4F)cc3)cc(=O)n12`: “inactive”; for `CSc1nccc(NC(=O)c2ccc(C(C)(C)C)cc2)n1`: 1.9 µM (active).
In the case of `CCOC(=O)c1ccc(NC(=O)Cn2c(=O)cc(C)c3c(C)nn(-c4cccc(F)c4)c32)cc1`, the Potency entry was “inactive”.
To `CCOC(=O)C1CCN(c2ncnc3c2c(-c2ccccc2)cn3-c2cccc(C)c2)CC1` belongs “inactive”; to `COc1ccc(C=C(C#N)C#N)c(CSc2ccccn2)c1`, “inactive”; to `CCc1nnc(SCc2nc(-c3cccc(C)c3)oc2C)c2cc3sc(C)cc3n12`, “inactive”.
Consider `O=S(=O)(Nc1ccc2nc(-c3ccco3)[nH]c2c1)c1ccccc1`, for which the Potency is 12 µM (active).
To `Cc1ccc(S(=O)(=O)NCCC(=O)Nc2ccc(C)c(Cl)c2)cc1C` belongs “inactive”; to `O=c1oc2ccccc2cc1-c1cn(-c2ccccc2)c(=S)[nH]1`, 0.849 µM (active); to `O=C(COC(=O)c1ccccc1Br)Nc1nnc(-c2ccccc2)o1`, “inactive”.
To `Cc1ccc(-c2nn(CCC(=O)Nc3ccc(OC(F)(F)F)cc3)c(=O)c3ccccc23)cc1` belongs “inactive”.

These data come from PubChem BioAssay AID588342 (National Center for Advancing Translational Sciences (NCATS), 2011).
